This note sets out measurements from PubChem BioAssay (NCATS).

Experiment [1] concerns the target Rap guanine nucleotide exchange factor 3 (Homo sapiens) (UniProt O95398). Nature of the experiment: Confirmatory qHTS for antagonist of cAMP-regulated guanine nucleotide exchange factor 3 (EPAC1) (AID 1645880). Note: nearly all actives have a fitted effect of over 55% in size. Note: potency is the fitted concentration of half-maximal effect. An outline of the steps:
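Nucleotide exchange uses 100 nM EPAC1, 250 nM RAP1B-BODIPY-GDP and 50 uM GDP, with compounds in a concentration-titration series. After 5 min at room temperature, fluorescence (480 nm ex/540 nm em) is read every 5 min for 30 min. Data are normalized to control ATA and DMSO.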
(qHTS replaces the single test concentration by a dilution series.)

For experiment [2] the target is unchanged. In words: Confirmatory qHTS for agonist of cAMP-regulated guanine nucleotide exchange factor 3 (EPAC1) (AID 1645881).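 Note: EPAC1 catalysed release of BODIPY-GDP from Rap1B seen as fluorescence loss; 100% = effect of cAMP agonist control; nearly all actives have a fitted effect of over 75% in size.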
Experiment [3] has as its target Rap guanine nucleotide exchange factor 4 (Homo sapiens) (UniProt Q8WZA2). Nature of the experiment: Confirmatory qHTS for agonist of cAMP-regulated guanine nucleotide exchange factor 4 (EPAC2) (AID 1645884).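 Note: nucleotide exchange releases bodipy-GDP from Rap1 and this lowers its fluorescence; % is set by controls: 0 for no effect and ±100 for the full control effect; nearly all actives have a fitted effect of over 65% in size.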
The target is the same in experiment [4]. Nature of the experiment: Confirmatory qHTS for antagonist of cAMP-regulated guanine nucleotide exchange factor 4 (EPAC2) (AID 1645885). For activity change, negative = inhibition: % is set by controls: 0 for no effect and ±100 for the full control effect. Note: nearly all actives have a fitted effect of over 25% in size. Note: potency is the fitted concentration of half-maximal effect.
For experiment [5], the target named is Rap guanine nucleotide exchange factor 3 (Homo sapiens) (UniProt O95398). Nature of the experiment: Counterscreen qHTS for antagonist of cAMP-regulated guanine nucleotide exchange factor 3 (EPAC1) (AID 1645888).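 Note: fluorescence loss as bound BODIPY-GDP is released from Rap1B; % of control where 0% means no effect.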 An outline of the steps:
(§1)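 Measured: fluorescence of BODIPY-GDP bound to Rap1B, which falls as exchange proceeds. Conditions include 50 uM competing GDP, 5 and 30 min reads, and a later cAMP challenge for antagonist detection.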

The target is the same in experiment [6]. Nature of the experiment: Counterscreen qHTS for agonist of cAMP-regulated guanine nucleotide exchange factor 3 (EPAC1) (AID 1645889). Note: % of control where 0% means no effect; nearly all actives have a fitted effect of over 40% in size. An outline of the steps: as §1
(In general: A counterscreen serves to expose hits that act by an unwanted route or on another target.)

SMILES strings stand for the structures. Inconclusive results are not listed. A number with no mark means an inactive call. Activity calls are given as the source filed them. Calls come from the whole dose curve; as a rule, active = well fitted curve in the direction sought with a large enough effect; inconclusive = small, poorly fitted or top-dose-only effect, or another doubt; inactive = no such curve, though single readings can be large; an effect the other way counts as inactive or inconclusive.

Sequence of Rap guanine nucleotide exchange factor 3 (Homo sapiens) (O95398 whole entry, looked up): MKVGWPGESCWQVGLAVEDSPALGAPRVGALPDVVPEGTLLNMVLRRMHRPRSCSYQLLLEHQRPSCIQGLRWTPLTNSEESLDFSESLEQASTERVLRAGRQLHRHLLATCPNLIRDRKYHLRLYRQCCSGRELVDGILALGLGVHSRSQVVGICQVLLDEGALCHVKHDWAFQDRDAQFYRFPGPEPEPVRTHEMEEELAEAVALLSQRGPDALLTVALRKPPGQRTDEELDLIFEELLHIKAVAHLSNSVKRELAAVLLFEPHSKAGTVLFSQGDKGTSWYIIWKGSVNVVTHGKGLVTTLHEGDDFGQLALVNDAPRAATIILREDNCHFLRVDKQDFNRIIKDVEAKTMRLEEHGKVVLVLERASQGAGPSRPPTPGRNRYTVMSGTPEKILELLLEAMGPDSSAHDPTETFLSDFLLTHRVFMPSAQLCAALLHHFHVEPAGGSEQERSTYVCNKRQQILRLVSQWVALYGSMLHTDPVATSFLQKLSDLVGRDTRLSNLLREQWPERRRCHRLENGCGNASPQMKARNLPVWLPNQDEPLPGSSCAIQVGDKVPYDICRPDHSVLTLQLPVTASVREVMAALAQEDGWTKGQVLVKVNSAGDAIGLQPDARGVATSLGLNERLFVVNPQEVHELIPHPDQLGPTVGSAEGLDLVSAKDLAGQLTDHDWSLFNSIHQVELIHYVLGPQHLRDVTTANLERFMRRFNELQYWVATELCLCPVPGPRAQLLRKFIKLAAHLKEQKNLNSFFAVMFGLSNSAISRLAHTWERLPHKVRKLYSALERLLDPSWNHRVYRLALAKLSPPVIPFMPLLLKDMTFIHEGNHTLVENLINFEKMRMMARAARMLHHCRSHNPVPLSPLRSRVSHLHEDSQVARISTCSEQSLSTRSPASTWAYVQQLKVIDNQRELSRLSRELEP
Sequence of Rap guanine nucleotide exchange factor 4 (Homo sapiens) (Q8WZA2 whole entry, looked up): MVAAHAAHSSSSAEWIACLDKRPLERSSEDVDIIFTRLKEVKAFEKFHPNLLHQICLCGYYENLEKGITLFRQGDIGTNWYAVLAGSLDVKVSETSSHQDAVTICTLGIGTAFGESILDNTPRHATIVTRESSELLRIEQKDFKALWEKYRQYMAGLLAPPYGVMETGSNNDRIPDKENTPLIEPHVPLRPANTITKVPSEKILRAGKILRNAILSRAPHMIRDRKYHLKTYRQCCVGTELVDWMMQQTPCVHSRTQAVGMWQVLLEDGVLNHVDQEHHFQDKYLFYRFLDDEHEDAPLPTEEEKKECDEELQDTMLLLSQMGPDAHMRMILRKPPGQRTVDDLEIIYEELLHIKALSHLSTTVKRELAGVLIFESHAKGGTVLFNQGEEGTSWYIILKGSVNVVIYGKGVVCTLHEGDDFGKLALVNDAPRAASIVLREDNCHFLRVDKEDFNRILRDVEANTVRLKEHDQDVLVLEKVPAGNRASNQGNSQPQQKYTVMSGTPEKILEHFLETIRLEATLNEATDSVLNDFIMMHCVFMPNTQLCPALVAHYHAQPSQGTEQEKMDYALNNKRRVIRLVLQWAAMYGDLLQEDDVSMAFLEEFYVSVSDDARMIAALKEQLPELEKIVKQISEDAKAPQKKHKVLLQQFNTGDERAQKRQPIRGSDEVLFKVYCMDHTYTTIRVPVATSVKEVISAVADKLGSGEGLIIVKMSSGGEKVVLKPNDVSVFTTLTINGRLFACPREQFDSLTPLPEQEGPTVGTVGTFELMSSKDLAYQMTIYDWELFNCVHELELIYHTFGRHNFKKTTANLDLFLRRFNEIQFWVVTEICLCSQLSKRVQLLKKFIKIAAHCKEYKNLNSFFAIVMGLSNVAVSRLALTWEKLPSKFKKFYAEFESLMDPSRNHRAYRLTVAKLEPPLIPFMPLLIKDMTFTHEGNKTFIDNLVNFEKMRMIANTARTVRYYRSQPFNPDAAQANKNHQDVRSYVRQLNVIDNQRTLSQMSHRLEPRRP

Take `CCc1nc2c(OCc3ccc(C(=O)OC)cc3)cccn2c1N(C)C(=O)CC(C)C`: the Potency entry in experiment [1], in experiment [2], in experiment [3], in experiment [4], in experiment [5] and in experiment [6] was “inactive” each time.
In the case of `CCOc1cc(C(=O)Nc2ccc3c(c2)n(C)c(=O)c(=O)n3C)cc(OCC)c1OCC`, the Potency entry in experiment [1], in experiment [2], in experiment [3], in experiment [5] and in experiment [6] was “inactive” each time. Also, in experiment [4], the outcome is “inactive [at 12.7 µM]”.
Consider `O=C(O)c1ccc(Nc2ncnc3ccccc23)cc1`, for which the Potency entry in experiment [1], in experiment [2], in experiment [3], in experiment [4], in experiment [5] and in experiment [6] was “inactive” in each case.
Take `COC(=O)c1sccc1NS(=O)(=O)c1ccccc1[N+](=O)[O-]`: the Potency entry in experiment [1], in experiment [2] and in experiment [4] was “inactive” each time. In addition, the activation in experiment [3] is -1.71% [at 17.1 µM, percent relative to cAMP agonist control]; in experiment [6], 33.8% [at 30.8 µM]. For the same molecule, the activity change, negative = inhibition in experiment [5] was -0.412% [at 30.8 µM].
For `COCCNC(=O)CSc1nc2cc3c(cc2c(=O)n1CCCCCC(=O)NCc1ccc(OC)cc1)OCO3`, the Potency result in experiment [1], in experiment [2], in experiment [3], in experiment [4], in experiment [5] and in experiment [6] was “inactive” throughout.
As for `CCN(CC(=O)Nc1ccccc1C(F)(F)F)C(=O)CCOc1ccccc1C`, the Potency result in experiment [1], in experiment [2] and in experiment [4] was “inactive” throughout. Moreover, the activation is -3.64% [at 17.1 µM, percent relative to cAMP agonist control] in experiment [3] and 1.11% [at 30.8 µM] in experiment [6]. Moreover, the activity change, negative = inhibition in experiment [5] was -14% [at 30.8 µM].
For the molecule `Nc1c(-c2nc(-c3cccs3)no2)nnn1-c1cccc(Cl)c1`, the Potency entry in experiment [1], in experiment [2], in experiment [3], in experiment [5] and in experiment [6] was “inactive” in each case. Moreover, the outcome in experiment [4] was “inactive [at 12.7 µM]”.
Turning to `Cn1c2ccccc2c2cc(/C=N/NC(=O)c3cc(O)ccc3O)ccc21`, the Potency in experiment [1] was 25.1 µM (active). For the same molecule, the Potency entry in experiment [2] and in experiment [4] was “inactive” in each case. Besides, the activation is -2.01% [at 17.1 µM, percent relative to cAMP agonist control] in experiment [3] and 29.4% [at 30.8 µM] in experiment [6]. The activity change, negative = inhibition in experiment [5] is -0.77% [at 30.8 µM].
`O=C1CC(Cc2ccccc2)C(=O)N1CCc1ccc2c(c1)OCO2` (configuration not stated): the Potency entry in experiment [1], in experiment [2] and in experiment [4] was “inactive” each time. For the same molecule, the activation was 2.14% [at 17.1 µM, percent relative to cAMP agonist control] in experiment [3] and 1.4% [at 30.8 µM] in experiment [6]. Moreover, in experiment [5], the activity change, negative = inhibition was -4.71% [at 30.8 µM].
For the molecule `COc1ccc(CCNC(=O)CCCCCn2c(SCC(N)=O)nc3cc4c(cc3c2=O)OCO4)cc1OC`, the Potency entry in experiment [1], in experiment [2], in experiment [3], in experiment [4], in experiment [5] and in experiment [6] was “inactive” each time.
Regarding `CCC(=O)OCCCNc1nc(-c2ccc(Cl)cc2)nc2ccccc12`, the Potency entry in experiment [1], in experiment [2], in experiment [3], in experiment [4], in experiment [5] and in experiment [6] was “inactive” in each case.
On to `CC(=O)Nc1ccc(Nc2nc3ccccc3nc2NS(=O)(=O)c2ccc(Cl)c([N+](=O)[O-])c2)cc1`, for which the Potency in experiment [1] is 50.1 µM (active). The Potency result in experiment [2] and in experiment [4] was “inactive” throughout. Moreover, the activation in experiment [3] was -3.97% [at 17.1 µM, percent relative to cAMP agonist control]; in experiment [6] it was 21.8% [at 30.8 µM]. In experiment [5], the activity change, negative = inhibition was -36.3% [at 30.8 µM].
`CC1(C(=O)NS(=O)(=O)c2ccc3ccccc3c2)CCN1C(=O)C1(c2ccc(Cl)cc2)CCC1` (configuration not stated): the Potency in experiment [1] was 37.9 µM (active). Further, the Potency result in experiment [2], in experiment [3], in experiment [4], in experiment [5] and in experiment [6] was “inactive” each time.
For the molecule `CC1(C)CC(=O)C2=C(C1)c1c(ccc3ccccc13)NC2c1cc([N+](=O)[O-])cc([N+](=O)[O-])c1O` (configuration not stated), the Potency in experiment [1] was 9.53 µM (active); in experiment [4], 26.9 µM (active). The Potency entry in experiment [2], in experiment [3], in experiment [5] and in experiment [6] was “inactive” throughout.
With `CCc1cc(C(=O)c2ccc(OC)cc2)c(NC(=O)CC(C)(C)CC(=O)O)s1`, the Potency result in experiment [1], in experiment [2], in experiment [3], in experiment [4], in experiment [5] and in experiment [6] was “inactive” in each case.
As for `O=c1[nH]c(/C=C/c2cccc([N+](=O)[O-])c2)c([N+](=O)[O-])c(=O)[nH]1`, the Potency in experiment [1] was 16.9 µM (active). For the same molecule, the Potency entry in experiment [2], in experiment [3], in experiment [4], in experiment [5] and in experiment [6] was “inactive” each time.
For the molecule `Cc1ccccc1-c1cc(C(=O)NCc2ccc3c(c2)OCO3)n(CC2CC(c3cccnc3)=NO2)n1` (configuration not stated), the Potency result in experiment [1], in experiment [2], in experiment [3], in experiment [4], in experiment [5] and in experiment [6] was “inactive” in each case.
